# Measured values reported in PMC7862700, “An all-to-all approach to the identification of sequence-specific readers for epigenetic DNA modifications on cytosine”.
# Key:
# Assay in all cases: DAPPL (digital affinity profiling via proximity ligation, sequencing); 10 mM Tris-HCl pH 7.5, 50 mM NaCl, 1 mM DTT, 4% glycerol, room temperature, 30 min; GST-TFs on glutathione beads, 16-mer random dsDNA library, 0.1% formaldehyde crosslink after washing; high values mean tight binding
# Conditions in all cases: protein: recombinant; tags: N-terminal GST; dsDNA, one strand shown
# ELK1 = biological target: T1, ELK1 (Homo sapiens, UniProt P19419 1-428)
# T1 sequence: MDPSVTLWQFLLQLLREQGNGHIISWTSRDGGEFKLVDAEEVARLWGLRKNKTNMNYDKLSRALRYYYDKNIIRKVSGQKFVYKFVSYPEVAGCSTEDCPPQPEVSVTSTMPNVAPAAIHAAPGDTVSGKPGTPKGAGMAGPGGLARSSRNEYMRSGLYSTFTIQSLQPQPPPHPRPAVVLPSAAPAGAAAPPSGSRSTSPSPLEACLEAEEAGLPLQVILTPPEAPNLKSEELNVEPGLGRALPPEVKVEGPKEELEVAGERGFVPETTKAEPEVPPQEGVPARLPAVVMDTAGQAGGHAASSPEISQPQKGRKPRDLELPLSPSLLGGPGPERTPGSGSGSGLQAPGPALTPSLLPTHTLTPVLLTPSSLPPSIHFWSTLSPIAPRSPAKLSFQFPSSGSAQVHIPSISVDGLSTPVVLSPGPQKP
# Outline: (§1)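 A tag-only sample was pooled with DNA-barcoded human transcription factors that had been expressed in yeast as GST fusions and captured on glutathione beads. The pools were incubated for 30 min at room temperature with 200 nmole of a random double-stranded 16-mer DNA library in Tris/NaCl/DTT/glycerol buffer, then washed, crosslinked with 0.1% formaldehyde, proximity-ligated (BsaI/T4 ligase, 1 h, 37 °C), PCR-amplified and sequenced on an Illumina NextSeq500. Binding signal is each hexamer's read frequency for a factor divided by its frequency for the tag-only sample.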
# GABPA = biological target: T2, GABPA (Homo sapiens, UniProt Q06546 1-454)
# T2 sequence: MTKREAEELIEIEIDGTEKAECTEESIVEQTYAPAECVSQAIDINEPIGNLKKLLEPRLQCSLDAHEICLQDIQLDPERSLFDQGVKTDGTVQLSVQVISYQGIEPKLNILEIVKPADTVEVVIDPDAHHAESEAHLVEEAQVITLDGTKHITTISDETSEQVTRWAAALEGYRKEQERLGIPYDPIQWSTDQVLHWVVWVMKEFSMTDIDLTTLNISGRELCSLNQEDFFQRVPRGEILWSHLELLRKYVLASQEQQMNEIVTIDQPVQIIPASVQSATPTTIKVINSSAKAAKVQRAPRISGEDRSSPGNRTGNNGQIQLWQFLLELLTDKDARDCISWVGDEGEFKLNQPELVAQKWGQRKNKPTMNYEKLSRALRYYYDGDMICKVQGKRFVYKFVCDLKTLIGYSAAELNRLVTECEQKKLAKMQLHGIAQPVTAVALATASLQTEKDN
# Outline: as §1
# ELF1 = ELF1 (Homo sapiens, UniProt P32519 1-619)
# Chain of ELF1 (P32519 whole entry): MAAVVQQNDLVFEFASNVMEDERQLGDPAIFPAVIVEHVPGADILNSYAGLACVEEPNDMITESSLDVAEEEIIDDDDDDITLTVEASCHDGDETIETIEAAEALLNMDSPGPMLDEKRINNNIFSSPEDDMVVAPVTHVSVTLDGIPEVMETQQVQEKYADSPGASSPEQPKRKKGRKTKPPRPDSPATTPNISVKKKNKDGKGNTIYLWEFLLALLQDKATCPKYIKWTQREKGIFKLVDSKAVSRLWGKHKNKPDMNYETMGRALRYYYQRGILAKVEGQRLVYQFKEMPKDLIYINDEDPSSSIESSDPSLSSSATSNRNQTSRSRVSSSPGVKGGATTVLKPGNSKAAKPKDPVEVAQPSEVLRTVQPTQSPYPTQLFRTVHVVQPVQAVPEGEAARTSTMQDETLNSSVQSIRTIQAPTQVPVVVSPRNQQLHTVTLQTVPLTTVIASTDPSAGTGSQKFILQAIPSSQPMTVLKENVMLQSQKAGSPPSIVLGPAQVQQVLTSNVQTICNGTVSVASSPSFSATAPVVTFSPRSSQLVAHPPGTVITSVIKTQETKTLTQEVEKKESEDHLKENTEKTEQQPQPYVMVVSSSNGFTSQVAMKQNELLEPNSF
# Outline: as §1
# EHF = biological target: T3, EHF (Homo sapiens, UniProt Q9NZC4 1-300)
# T3 sequence: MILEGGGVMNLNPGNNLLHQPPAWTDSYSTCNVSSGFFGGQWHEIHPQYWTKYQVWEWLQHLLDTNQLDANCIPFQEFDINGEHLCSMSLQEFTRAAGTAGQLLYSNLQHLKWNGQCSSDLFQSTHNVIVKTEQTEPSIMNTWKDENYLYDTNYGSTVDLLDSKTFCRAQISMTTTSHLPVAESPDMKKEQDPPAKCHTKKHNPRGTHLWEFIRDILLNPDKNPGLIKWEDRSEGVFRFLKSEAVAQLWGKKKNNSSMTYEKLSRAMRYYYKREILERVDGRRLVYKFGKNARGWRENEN
# Outline: as §1
# SPIB = SPIB (Homo sapiens, UniProt Q01892 1-262)
# Chain of SPIB (Q01892 whole entry): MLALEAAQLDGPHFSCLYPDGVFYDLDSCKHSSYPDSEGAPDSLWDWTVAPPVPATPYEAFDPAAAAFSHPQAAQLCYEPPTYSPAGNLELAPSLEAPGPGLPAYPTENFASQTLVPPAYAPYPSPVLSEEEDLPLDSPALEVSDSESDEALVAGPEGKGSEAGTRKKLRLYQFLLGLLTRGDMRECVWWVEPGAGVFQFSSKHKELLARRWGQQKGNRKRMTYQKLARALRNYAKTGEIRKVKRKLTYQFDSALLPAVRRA
# Outline: as §1
# FEV = biological target: T4, FEV (Homo sapiens, UniProt Q99581 1-238)
# T4 sequence: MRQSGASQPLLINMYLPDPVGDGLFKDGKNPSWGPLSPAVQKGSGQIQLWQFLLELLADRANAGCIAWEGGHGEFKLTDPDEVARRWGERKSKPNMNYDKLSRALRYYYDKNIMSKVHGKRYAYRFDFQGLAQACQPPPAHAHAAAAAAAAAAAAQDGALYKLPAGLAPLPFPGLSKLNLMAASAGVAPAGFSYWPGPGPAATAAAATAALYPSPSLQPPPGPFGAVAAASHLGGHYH
# Outline: as §1
# ETV5 = ETV5 (Homo sapiens, UniProt P41161 1-510)
# Chain of ETV5 (P41161 whole entry): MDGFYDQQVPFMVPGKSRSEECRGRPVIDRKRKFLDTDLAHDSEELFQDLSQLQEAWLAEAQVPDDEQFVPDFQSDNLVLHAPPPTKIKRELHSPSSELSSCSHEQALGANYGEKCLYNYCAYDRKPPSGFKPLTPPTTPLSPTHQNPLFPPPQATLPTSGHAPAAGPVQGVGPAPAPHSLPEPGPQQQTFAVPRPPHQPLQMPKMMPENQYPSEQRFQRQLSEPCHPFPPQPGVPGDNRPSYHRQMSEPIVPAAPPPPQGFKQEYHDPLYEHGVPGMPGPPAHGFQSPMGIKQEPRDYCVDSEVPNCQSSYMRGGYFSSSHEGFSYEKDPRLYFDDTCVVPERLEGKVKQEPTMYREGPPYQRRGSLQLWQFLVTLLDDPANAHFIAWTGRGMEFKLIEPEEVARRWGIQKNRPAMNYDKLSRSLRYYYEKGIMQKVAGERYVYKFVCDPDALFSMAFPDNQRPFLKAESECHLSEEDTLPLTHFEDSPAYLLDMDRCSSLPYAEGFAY
# Outline: as §1
# ELF4 = ELF4 (Homo sapiens, UniProt Q99607 1-663)
# Chain of ELF4 (Q99607 whole entry): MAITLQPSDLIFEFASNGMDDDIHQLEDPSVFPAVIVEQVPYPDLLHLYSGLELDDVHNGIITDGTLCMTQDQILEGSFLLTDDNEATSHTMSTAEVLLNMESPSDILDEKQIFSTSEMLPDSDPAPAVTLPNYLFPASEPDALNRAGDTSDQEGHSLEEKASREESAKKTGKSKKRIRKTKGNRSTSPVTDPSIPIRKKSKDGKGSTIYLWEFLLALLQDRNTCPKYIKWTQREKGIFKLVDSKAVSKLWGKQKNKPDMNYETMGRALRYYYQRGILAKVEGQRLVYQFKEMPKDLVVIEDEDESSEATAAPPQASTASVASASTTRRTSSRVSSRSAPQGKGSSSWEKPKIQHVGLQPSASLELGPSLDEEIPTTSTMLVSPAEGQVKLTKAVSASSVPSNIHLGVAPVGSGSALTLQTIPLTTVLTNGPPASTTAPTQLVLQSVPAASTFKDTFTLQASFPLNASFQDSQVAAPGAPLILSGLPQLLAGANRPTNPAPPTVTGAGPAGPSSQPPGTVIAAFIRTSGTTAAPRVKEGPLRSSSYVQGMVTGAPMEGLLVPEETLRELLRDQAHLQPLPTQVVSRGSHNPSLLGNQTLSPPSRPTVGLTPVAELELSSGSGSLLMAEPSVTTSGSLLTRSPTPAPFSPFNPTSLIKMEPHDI
# Outline: as §1
# ELK4 = biological target: T5, ELK4 (Homo sapiens, UniProt P28324-2 1-405)
# T5 sequence: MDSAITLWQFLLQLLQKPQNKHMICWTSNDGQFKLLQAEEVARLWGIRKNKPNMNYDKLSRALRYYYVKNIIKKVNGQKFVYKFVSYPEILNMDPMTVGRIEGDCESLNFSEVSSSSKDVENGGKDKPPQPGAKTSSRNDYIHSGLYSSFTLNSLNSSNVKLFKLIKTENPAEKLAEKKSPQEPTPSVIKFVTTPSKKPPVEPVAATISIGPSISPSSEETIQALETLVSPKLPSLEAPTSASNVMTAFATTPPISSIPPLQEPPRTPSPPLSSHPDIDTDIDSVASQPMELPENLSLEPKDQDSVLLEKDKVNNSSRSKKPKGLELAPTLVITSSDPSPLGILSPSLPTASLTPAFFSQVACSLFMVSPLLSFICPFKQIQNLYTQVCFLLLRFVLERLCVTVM
# Outline: as §1
# ETV2 = biological target: T6, ETV2 (Homo sapiens, UniProt O00321 1-342)
# T6 sequence: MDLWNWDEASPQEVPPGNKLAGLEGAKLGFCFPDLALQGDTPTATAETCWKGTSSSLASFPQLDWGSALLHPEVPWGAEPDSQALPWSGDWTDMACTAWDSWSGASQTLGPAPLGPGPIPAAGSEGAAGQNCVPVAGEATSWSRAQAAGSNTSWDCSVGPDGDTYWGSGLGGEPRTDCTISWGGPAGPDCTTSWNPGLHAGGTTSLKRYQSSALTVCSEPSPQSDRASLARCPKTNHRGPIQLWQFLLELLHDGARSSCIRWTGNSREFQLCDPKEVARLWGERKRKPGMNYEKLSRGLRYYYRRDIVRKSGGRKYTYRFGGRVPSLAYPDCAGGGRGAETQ
# Outline: as §1
# ELF3 = biological target: T7, ELF3 (Homo sapiens, UniProt P78545 1-371)
# T7 sequence: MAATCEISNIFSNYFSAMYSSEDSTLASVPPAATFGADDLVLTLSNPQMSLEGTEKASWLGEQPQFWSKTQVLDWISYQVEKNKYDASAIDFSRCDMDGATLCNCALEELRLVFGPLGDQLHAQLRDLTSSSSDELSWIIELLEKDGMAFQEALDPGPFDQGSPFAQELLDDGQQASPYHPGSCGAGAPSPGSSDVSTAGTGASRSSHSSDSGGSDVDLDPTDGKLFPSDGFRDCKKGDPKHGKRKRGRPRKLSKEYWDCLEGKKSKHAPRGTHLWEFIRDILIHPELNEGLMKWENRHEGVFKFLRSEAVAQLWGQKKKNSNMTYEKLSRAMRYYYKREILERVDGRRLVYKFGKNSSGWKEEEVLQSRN
# Outline: as §1
# ETV1 = ETV1 (Homo sapiens, UniProt P50549 1-477)
# Chain of ETV1 (P50549 whole entry): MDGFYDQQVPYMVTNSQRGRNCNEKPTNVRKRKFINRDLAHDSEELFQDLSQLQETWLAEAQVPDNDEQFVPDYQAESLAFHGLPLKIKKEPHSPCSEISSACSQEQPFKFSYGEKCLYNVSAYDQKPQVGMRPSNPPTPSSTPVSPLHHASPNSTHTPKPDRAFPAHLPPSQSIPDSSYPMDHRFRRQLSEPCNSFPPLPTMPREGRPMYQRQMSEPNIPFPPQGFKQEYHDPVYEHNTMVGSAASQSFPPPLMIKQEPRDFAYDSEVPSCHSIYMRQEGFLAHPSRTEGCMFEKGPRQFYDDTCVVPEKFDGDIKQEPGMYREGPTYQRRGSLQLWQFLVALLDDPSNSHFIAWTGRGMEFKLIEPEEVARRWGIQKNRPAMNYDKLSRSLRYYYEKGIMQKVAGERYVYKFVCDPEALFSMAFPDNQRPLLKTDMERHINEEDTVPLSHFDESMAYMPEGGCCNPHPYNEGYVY
# Outline: as §1
# ERF = biological target: T8, ERF (Homo sapiens, UniProt P50548 1-548)
# T8 sequence: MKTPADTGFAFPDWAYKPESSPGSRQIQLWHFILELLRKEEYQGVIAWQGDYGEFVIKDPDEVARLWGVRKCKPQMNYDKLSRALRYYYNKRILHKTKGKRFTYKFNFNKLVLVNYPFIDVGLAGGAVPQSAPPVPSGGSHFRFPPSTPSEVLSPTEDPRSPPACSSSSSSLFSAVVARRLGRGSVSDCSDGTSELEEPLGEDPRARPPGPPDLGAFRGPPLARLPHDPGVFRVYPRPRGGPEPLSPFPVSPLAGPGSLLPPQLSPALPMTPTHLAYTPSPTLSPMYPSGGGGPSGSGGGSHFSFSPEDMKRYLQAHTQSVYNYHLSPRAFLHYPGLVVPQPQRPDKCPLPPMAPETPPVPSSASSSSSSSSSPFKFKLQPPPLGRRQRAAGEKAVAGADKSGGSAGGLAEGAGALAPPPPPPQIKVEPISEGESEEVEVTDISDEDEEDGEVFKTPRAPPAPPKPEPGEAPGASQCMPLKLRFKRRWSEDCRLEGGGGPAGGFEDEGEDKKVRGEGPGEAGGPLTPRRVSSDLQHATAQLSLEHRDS
# Outline: as §1
# ETV3L = biological target: T9, ETV3L (Homo sapiens, UniProt Q6ZN32 1-361)
# T9 sequence: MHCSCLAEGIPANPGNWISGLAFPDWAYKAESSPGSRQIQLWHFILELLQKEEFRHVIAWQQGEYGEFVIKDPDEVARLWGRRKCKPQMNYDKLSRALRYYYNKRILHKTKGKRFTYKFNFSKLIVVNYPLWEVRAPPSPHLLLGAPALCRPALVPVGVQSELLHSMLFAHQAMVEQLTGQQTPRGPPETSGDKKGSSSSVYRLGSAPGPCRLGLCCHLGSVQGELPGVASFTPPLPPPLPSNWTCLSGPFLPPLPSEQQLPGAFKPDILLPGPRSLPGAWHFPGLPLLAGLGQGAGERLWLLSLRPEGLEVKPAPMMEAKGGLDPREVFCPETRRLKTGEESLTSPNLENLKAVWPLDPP
# Outline: as §1
# ETS2 = biological target: T10, ETS2 (Homo sapiens, UniProt P15036 1-469)
# T10 sequence: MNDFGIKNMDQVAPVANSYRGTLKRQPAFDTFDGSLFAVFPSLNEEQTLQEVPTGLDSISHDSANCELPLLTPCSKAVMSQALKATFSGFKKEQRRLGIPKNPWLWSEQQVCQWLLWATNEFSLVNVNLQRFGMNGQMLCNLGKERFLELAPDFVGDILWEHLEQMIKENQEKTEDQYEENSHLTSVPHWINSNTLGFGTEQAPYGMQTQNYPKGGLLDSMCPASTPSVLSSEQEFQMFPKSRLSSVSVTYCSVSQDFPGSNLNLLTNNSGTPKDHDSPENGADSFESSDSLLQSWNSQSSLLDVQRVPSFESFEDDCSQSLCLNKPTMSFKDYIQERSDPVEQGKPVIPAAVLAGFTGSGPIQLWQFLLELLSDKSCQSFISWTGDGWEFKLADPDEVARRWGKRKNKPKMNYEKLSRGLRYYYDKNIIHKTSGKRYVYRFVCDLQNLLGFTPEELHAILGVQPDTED
# Outline: as §1
# SPDEF = biological target: T11, SPDEF (Homo sapiens, UniProt O95238 1-335)
# T11 sequence: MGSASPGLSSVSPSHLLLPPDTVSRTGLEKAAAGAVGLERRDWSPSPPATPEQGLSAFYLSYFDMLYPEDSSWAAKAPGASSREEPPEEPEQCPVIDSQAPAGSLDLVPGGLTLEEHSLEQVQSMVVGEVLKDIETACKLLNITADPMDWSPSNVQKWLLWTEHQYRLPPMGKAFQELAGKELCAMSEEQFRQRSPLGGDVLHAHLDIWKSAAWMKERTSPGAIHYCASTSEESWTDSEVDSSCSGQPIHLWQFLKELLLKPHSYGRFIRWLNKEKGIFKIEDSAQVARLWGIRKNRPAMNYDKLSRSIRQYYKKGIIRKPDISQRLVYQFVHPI
# Outline: as §1
# ETV7 = biological target: T12, ETV7 (Homo sapiens, UniProt Q9Y603 1-341)
# T12 sequence: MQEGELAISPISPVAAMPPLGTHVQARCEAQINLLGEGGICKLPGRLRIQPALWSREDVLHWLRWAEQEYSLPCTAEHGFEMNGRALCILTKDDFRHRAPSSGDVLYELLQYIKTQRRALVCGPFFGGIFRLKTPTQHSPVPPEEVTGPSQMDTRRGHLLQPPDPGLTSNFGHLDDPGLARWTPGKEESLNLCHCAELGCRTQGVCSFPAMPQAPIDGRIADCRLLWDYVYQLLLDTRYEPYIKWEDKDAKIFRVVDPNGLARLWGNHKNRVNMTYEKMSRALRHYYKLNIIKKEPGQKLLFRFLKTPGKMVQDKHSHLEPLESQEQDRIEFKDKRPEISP
# Outline: as §1
# ETV3 = biological target: T13, ETV3 (Homo sapiens, UniProt P41162-2 1-143)
# T13 sequence: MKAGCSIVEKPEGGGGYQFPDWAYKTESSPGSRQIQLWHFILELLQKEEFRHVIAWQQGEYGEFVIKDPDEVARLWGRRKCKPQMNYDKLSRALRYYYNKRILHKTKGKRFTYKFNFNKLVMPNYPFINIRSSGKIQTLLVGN
# Outline: as §1
# ETV6 = ETV6 (Homo sapiens, UniProt P41212 1-452)
# Chain of ETV6 (P41212 whole entry): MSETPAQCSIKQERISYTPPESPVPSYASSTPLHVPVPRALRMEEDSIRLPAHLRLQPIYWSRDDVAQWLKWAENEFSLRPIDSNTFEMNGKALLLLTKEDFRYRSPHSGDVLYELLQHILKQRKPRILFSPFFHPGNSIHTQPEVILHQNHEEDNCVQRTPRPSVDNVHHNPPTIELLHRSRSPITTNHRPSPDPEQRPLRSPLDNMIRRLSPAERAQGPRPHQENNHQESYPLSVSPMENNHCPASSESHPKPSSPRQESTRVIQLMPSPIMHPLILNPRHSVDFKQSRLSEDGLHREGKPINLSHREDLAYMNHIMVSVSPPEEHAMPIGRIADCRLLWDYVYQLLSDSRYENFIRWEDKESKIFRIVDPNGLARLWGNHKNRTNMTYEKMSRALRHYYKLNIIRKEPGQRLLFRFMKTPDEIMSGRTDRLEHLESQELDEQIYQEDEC
# Outline: as §1
sequence,measurement,setting,value
CATTAA,binding signal,ELK1,"1 fold enrichment (6-mer frequency, TF over GST control)"
same,binding signal,GABPA,"1.12 fold enrichment (6-mer frequency, TF over GST control)"
same,binding signal,ELF1,"1.07 fold enrichment (6-mer frequency, TF over GST control)"
same,binding signal,EHF,"1.01 fold enrichment (6-mer frequency, TF over GST control)"
same,binding signal,SPIB,"1.04 fold enrichment (6-mer frequency, TF over GST control)"
same,binding signal,FEV,"1.01 fold enrichment (6-mer frequency, TF over GST control)"
same,binding signal,ETV5,"1.07 fold enrichment (6-mer frequency, TF over GST control)"
same,binding signal,ELF4,"1.07 fold enrichment (6-mer frequency, TF over GST control)"
same,binding signal,ELK4,"1.02 fold enrichment (6-mer frequency, TF over GST control)"
same,binding signal,ETV2,"1.04 fold enrichment (6-mer frequency, TF over GST control)"
same,binding signal,ELF3,"1.05 fold enrichment (6-mer frequency, TF over GST control)"
same,binding signal,ETV1,"1.12 fold enrichment (6-mer frequency, TF over GST control)"
same,binding signal,ERF,"1.1 fold enrichment (6-mer frequency, TF over GST control)"
same,binding signal,ETV3L,"1.1 fold enrichment (6-mer frequency, TF over GST control)"
same,binding signal,ETS2,"1.04 fold enrichment (6-mer frequency, TF over GST control)"
same,binding signal,SPDEF,"1.01 fold enrichment (6-mer frequency, TF over GST control)"
same,binding signal,ETV7,"1.05 fold enrichment (6-mer frequency, TF over GST control)"
same,binding signal,ETV3,"1.02 fold enrichment (6-mer frequency, TF over GST control)"
same,binding signal,ETV6,"1.03 fold enrichment (6-mer frequency, TF over GST control)"
